Assay [1] is described as follows: qHTS assay to identify small molecule antagonists of the estrogen receptor alpha (ER-alpha) signaling pathway using the BG1 cell line in the presence of 0.1 nM 17-beta-estradiol - cell viability counter screen (AID 1259241). Also: nearly all actives have a fitted effect of over 40% in size. Summed up: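 The cell line endogenously expresses full-length ER-alpha and carries four EREs driving luciferase. Cells are cultured 5 days hormone-free, treated 22 hr with compounds and 0.1 nM estradiol, then viability is read by fluorescence.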

Assay [2] can be described thus: qHTS assay to identify small molecule antagonists of the androgen receptor (AR) signaling pathway using the MDA cell line in the presence of 0.5 nM R1881 - cell viability counter screen (AID 1259242). Also: nearly all actives have a fitted effect of over 45% in size. The method in brief: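 Cells seeded at 3,000/well and allowed 5 hr at 37C, 0% CO2 before compound transfer and R1881 (0.5 nM final) addition; 16 hr later, live-cell protease fluorescence indicated cytotoxicity.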

Assay [3] in a line: qHTS assay to identify small molecule HDAC inhibitors (AID 1259364).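 Also: wild-type HCT-116 cells with endogenous class I/II HDAC activity; top concentration of the series differs between compounds; nearly all actives have a fitted effect of over 45% in size.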 Summed up:
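HCT-116 wt cells, 1,500/well, overnight attach. Compounds (DMSO) 2 h, 37 °C. HDAC-Glo I/II, 30 min RT. Luminescence.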

A short description of assay [4]: qHTS assay to identify small molecule HDAC inhibitors - cell viability counter screen (AID 1259365). Also: series mostly up to about 92 µM; nearly all actives have a fitted effect of over 50% in size. The method in brief:
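Viability readout: CellTiter-Glo luminescence. Wild-type HCT-116 cells, 2hr compound treatment following overnight attachment at 37 C.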

A short description of assay [5]: qHTS assay to identify small molecule antagonists of the sonic hedgehog signaling (Shh) pathway - cell viability counter screen (AID 1259367). Also: nearly all actives have a fitted effect of over 55% in size. Summed up:
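Fluorescence read-out (CellTiter-Fluor, 1 hr at 37C) taken after 23 hr compound treatment of 3T3 Gli1-Luc cells stimulated with conditioned medium. Cells were seeded at 2,000 per well and pre-incubated 4 hr.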

Assay [6] in a line: qHTS assay to identify small molecule agonists of the sonic hedgehog signaling (Shh) pathway (AID 1259368; calls by dose curve;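 also: NIH/3T3-derived 3T3Gli1-Luc cells carrying a stable Gli1-driven firefly luciferase reporter; series mostly up to about 92 µM; nearly all actives have a fitted effect of over 15% in size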). Summed up:
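Following a 24 hr incubation with DMSO-dissolved compounds at 37 C, 5% CO2, Gli1-Luc NIH/3T3-derived cells received luciferase reagent for 30 min at room temperature prior to luminescence measurement.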

The target of assay [7] is Estrogen receptor beta (Homo sapiens) (UniProt Q92731). Briefly: qHTS assay to identify small molecule agonists of the estrogen receptor beta (ER-beta) signaling pathway (AID 1259377; active = well fitted activation curve with a large enough effect in the signal ratio in the repeat runs, not every such curve was filed as active; the % refers to the signal ratio). The method in brief: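 A UAS-controlled beta-lactamase reporter in ER-beta-UAS-bla HEK293T cells reports receptor activation. Compounds act for 16 hr at 37C in 2% charcoal-stripped serum, and a FRET substrate is read by fluorescence after 2 hours.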

Assay [8] can be described thus: qHTS assay to identify small molecule agonists of the androgen receptor (AR) signaling pathway in the presence of an antagonist - cell viability counter screen (AID 1259379).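 Also: MDA-kb2 human breast cancer cells carrying an MMTV luciferase reporter; series mostly up to about 92 µM; nearly all actives have a fitted effect of over 25% in size.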 The method in brief: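 Each compound was tested at 15 concentrations on MDA-kb2 cells in the presence of 3.0uM nilutamide. Viability was measured by CellTiter-Fluor fluorescence after a 16 hr incubation at 37C in a CO2-free atmosphere.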

Assay [9] is described as follows: qHTS assay to identify small molecule agonists of the estrogen receptor beta (ER-beta) signaling pathway - cell viability counter screen (AID 1259380). Also: nearly all actives have a fitted effect of over 30% in size. Also: potency is read from the fitted curve at half-maximal effect. The method in brief:
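Compounds dissolved in DMSO were pin-transferred onto ER-beta-UAS-bla HEK293T cells that had settled 6 hr, and exposure ran 16 hr at 37C. Following the reporter read, CellTiter-Glo luminescence after 30 min at room temperature indicated cytotoxicity.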

Assay [10] can be described thus: qHTS assay to identify small molecule antagonists of the estrogen receptor beta (ER-beta) signaling pathway - cell viability counter screen (AID 1259382). Also: nearly all actives have a fitted effect of over 55% in size. Also: potency is read from the fitted curve at half-maximal effect. The method in brief:
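CellTiter-Glo ATP luminescence measured after the LiveBLAzer read in the same wells; ER-beta-UAS-bla HEK293T cells, 16 hr compound treatment with 1nM 17-beta-estradiol agonist at 37C, 5% CO2.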

The nature of assay [11]: qHTS assay to identify small molecule agonists or antagonists of the thyroid stimulating hormone receptor (TSHR) signaling pathway - wild type cell line counter screen (AID 1259384; calls by dose curve). Summed up:
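Wild-type Hek293 cells, 800/well, 18 h at 37C, then compound with Ro20-1724 for 30 min RT. cAMP by HTRF (cAMP-d2/anti-cAMP cryptate), 1 h RT, fluorescence read. 15 concentrations, triplicates.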

Assay [12] in a line: qHTS assay to identify small molecule agonists of the sonic hedgehog signaling (Shh) pathway - cell viability counter screen (AID 1259366). Also: nearly all actives have a fitted effect of over 50% in size. Summed up: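 Viability measured fluorometrically (CellTiter-Fluor, 1hr, 37C) in 3T3 Gli1-Luc reporter cells after 23hr compound exposure within a 24hr incubation at 37C/5% CO2.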
Assay [13] is described as follows: qHTS assay to identify small molecule antagonists of the sonic hedgehog signaling (Shh) pathway (AID 1259369; calls by dose curve; also: nearly all actives have a fitted effect of over 45% in size; also: potency is read from the fitted curve at half-maximal effect). Summed up:
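Read-out is luminescence from a firefly luciferase gene controlled by the Gli1 response element, in 3T3Gli1-Luc cells pre-incubated 4hr then exposed to compounds and conditioned medium for 24hr.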

For assay [14], the target named is Estrogen receptor (Homo sapiens) (UniProt P03372). Briefly: qHTS assay to identify small molecule agonists of the estrogen receptor alpha (ER-alpha) signaling pathway in the presence of an antagonist (AID 1259383; calls by dose curve; also: top concentration of the series differs between compounds; nearly all actives have a fitted effect of over 15% in size). Summed up:
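Luminescent ERE-luciferase reporter, VM7Luc4E2 cells (endogenous ER-alpha); 10.0nM ICI-182,780 final; 15-point compound titration; 22hr at 37C; ONE-Glo, 30min RT.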

Assay [15] deals with Thyrotropin receptor (Homo sapiens) (UniProt P16473). Briefly: qHTS assay to identify small molecule antagonists of the thyroid stimulating hormone receptor (TSHR) signaling pathway (AID 1259385; calls by dose curve; also: nearly all actives have a fitted effect of over 20% in size; also: potency is read from the fitted curve at half-maximal effect). Summed up:
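TSHR-HEK293 cells (800/well) plated 18 h, then compounds with Ro20-1724 and TSH at 1.5 ng/mL final, 30 min at room temperature. cAMP quantified by HTRF (cAMP-d2/anti-cAMP-cryptate, 1 h); 15 concentrations in triplicate.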

Assay [16] concerns the target Androgen receptor (Homo sapiens) (UniProt P10275). As to the kind of experiment: qHTS assay to identify small molecule agonists of the androgen receptor (AR) signaling pathway in the presence of an antagonist (AID 1259381; calls by dose curve; also: nearly all actives have a fitted effect of over 15% in size). Summed up: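 Plated MDA-kb2 cells (3,000/well) were pre-incubated 5hr, given nilutamide (3.0uM final) or buffer, then dosed with compounds in DMSO at 15 concentrations. Luciferase activity was quantified by luminescence after 16hr at 37C.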

In assay [17] the target is Estrogen receptor beta (Homo sapiens) (UniProt Q92731). Briefly: qHTS assay to identify small molecule antagonists of the estrogen receptor beta (ER-beta) signaling pathway (AID 1259378; active = well fitted inhibition curve with a large enough effect in the signal ratio in the repeat runs, not every such curve was filed as active; the % refers to the signal ratio). The method in brief: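 ER-beta-UAS-bla HEK293T cells in 2% charcoal-stripped FBS medium treated with compound plus 1nM final 17-beta-estradiol for 16 hr at 37C. Beta-lactamase reporter read by FRET substrate fluorescence after 2 hours at room temperature.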

SMILES strings stand for the structures. Values without a mark were called inactive. Records with an inconclusive call do not appear. Active and inactive are the calls of the source. Unless noted, calls follow the shape of the dose curve; as a rule, active = well fitted curve in the direction sought with a large enough effect in the repeat runs; inconclusive = weak or mixed curves; inactive = no such curve, though single readings can be large; an effect the other way counts as inactive or inconclusive.

Sequence of Thyrotropin receptor (Homo sapiens) (P16473 whole entry, looked up): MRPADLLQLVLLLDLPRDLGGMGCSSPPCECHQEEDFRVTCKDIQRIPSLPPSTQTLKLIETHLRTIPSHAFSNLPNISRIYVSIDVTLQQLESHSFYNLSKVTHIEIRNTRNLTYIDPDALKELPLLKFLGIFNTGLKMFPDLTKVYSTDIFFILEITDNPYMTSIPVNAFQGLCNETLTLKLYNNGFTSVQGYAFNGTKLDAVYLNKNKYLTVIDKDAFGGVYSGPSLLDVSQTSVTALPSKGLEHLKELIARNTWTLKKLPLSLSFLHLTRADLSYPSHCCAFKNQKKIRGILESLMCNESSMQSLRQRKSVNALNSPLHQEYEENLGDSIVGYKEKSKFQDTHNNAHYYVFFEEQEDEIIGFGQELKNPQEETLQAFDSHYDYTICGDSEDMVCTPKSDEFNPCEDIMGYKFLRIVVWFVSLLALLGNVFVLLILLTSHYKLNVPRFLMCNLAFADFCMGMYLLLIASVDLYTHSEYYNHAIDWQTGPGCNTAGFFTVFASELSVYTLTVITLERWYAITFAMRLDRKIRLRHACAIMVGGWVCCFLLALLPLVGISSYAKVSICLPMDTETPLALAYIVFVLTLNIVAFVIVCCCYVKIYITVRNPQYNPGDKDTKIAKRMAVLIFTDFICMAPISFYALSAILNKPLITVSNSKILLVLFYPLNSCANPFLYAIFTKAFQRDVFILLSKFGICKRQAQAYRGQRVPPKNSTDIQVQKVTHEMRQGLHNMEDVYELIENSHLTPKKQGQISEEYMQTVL
Sequence of Estrogen receptor (Homo sapiens) (P03372 whole entry, looked up): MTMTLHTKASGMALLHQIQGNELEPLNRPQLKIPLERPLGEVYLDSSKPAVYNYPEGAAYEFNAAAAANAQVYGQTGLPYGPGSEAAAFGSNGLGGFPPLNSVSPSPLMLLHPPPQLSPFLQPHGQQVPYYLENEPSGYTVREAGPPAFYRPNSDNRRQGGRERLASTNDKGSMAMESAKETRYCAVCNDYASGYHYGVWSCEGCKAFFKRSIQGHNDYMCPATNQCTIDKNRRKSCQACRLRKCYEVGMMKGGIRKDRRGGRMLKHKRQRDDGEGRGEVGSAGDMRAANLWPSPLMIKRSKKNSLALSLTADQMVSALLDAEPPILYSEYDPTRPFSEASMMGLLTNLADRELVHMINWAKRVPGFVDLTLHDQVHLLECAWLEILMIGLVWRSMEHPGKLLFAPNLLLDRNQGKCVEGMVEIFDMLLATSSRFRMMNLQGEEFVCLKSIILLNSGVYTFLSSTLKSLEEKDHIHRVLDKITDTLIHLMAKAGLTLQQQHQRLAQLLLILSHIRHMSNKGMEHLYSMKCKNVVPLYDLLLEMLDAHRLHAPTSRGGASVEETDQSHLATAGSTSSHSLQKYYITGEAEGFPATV
Sequence of Estrogen receptor beta (Homo sapiens) (Q92731 whole entry, looked up): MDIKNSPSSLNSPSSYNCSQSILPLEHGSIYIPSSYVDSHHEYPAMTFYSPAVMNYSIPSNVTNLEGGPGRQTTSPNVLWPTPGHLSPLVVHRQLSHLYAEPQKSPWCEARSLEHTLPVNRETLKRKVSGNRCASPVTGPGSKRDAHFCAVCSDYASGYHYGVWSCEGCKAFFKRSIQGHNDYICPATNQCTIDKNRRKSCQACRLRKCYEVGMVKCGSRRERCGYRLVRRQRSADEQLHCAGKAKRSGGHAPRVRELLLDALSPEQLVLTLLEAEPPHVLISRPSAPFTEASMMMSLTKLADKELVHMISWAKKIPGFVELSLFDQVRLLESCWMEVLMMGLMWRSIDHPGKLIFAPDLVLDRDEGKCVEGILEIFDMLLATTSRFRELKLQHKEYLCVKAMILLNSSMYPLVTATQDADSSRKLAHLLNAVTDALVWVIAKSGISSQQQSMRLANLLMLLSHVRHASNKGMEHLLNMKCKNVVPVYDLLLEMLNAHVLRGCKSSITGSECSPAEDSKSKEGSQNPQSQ
Sequence of Androgen receptor (Homo sapiens) (P10275 whole entry, looked up): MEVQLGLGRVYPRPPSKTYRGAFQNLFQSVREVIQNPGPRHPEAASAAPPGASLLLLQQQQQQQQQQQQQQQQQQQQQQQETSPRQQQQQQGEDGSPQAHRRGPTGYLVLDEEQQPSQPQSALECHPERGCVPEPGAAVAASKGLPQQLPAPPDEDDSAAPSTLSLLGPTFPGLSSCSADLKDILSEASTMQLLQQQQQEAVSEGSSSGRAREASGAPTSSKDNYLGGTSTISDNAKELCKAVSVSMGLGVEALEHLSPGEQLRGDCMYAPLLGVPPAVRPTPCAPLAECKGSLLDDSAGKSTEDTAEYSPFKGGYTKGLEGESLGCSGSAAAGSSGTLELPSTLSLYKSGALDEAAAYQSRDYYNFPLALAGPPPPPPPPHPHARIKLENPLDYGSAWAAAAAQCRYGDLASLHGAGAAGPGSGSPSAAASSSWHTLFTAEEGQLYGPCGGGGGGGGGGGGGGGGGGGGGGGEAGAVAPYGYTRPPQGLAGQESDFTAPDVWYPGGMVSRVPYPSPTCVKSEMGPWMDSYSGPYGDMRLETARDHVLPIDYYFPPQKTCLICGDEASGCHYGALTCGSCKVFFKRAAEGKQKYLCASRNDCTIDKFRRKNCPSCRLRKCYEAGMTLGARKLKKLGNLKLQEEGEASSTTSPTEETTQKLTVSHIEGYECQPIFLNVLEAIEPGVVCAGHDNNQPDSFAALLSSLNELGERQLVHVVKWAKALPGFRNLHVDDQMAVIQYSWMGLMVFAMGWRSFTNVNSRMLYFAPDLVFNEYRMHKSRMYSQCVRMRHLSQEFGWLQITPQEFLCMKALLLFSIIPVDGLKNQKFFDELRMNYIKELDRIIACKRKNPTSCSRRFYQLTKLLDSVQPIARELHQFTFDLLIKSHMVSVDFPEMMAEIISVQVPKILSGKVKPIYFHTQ

On to `CCCCCCCCCCCCN1CCCCCC1=O`, for which the Potency result in assay [1], in [2], in assay [3], in assay [4], in [5] and in assay [7] was “inactive” each time. The Potency entry in assay [8], in [10] and in [11] was “inactive” in each case. Moreover, in assay [6], the call was inactive. Besides, the Potency in assay [9] is 30.6 µM (active).
Take `CCOc1ccc(N)c([N+](=O)[O-])c1`: the Potency entry in [1], in assay [2], in assay [3], in assay [4], in assay [12] and in [5] was “inactive” each time. For the same compound, the Potency entry in assay [13], in [9], in assay [10], in assay [14], in [11] and in [15] was “inactive” throughout. For the same compound, the call in assay [6] was inactive.
For `CCC(C)O` (stereo not given), the Potency result in assay [1], in [2], in assay [3], in assay [4], in [12] and in assay [5] was “inactive” each time. The Potency result in assay [13], in assay [8], in assay [9], in [10], in assay [11] and in assay [15] was “inactive” throughout. In addition, the compound was classed as inactive in assay [6].
Take `CC(C)OC(=O)C(C)N(C(=O)c1ccccc1)c1ccc(F)c(Cl)c1` (stereo not given): the Potency result in [1], in assay [2], in assay [3], in assay [4], in assay [12] and in assay [5] was “inactive” throughout. The Potency result in [7], in assay [8], in assay [9] and in assay [10] was “inactive” each time. The compound was called inactive in [6].
On to `CN(C)c1ccc(C(c2ccccc2)c2ccc(N(C)C)cc2)cc1`, for which the Potency result in assay [1], in [2], in assay [3], in assay [4], in [12] and in assay [5] was “inactive” each time. The Potency entry in assay [16] and in [11] was “inactive” throughout. For the same compound, the compound was classed as inactive in assay [6]. The Potency in assay [13] is 3.06 µM (active); in [9], 17.2 µM (active).
As for `CC(C)(C)OCC1CO1` (stereo not given), the Potency result in assay [1], in [2], in assay [3], in assay [4], in assay [5] and in assay [7] was “inactive” each time. Besides, the Potency result in assay [17], in assay [8], in assay [9], in [10] and in assay [11] was “inactive” throughout. For the same compound, in assay [6], the compound was called inactive.
`Nc1cc(C(=O)O)c(O)c(S(=O)(=O)O)c1`: the Potency result in [1], in [2], in [3], in [4], in [5] and in assay [13] was “inactive” in each case. Also, the Potency result in assay [7], in assay [17], in assay [8], in assay [9], in [10] and in assay [11] was “inactive” each time. Besides, in assay [6], the outcome was inactive.
Regarding `CCOC(=O)C(F)(F)F`, the Potency entry in assay [1], in assay [2], in assay [3], in assay [4], in assay [12] and in assay [5] was “inactive” each time. Moreover, the Potency entry in assay [13], in assay [8], in assay [9], in assay [10], in [11] and in assay [15] was “inactive” each time. In addition, the compound was called inactive in assay [6].
As to `C/C=C/C=C/CO`, the Potency entry in [1], in [2], in [3], in assay [4], in [5] and in assay [7] was “inactive” throughout. The Potency result in [17], in [8], in assay [9], in assay [10] and in assay [15] was “inactive” in each case. Besides, the outcome in [6] was inactive.
`Clc1ccc2c(c1)CCc1cccnc1C2=C1CCNCC1`: the Potency result in assay [1], in assay [2], in [3], in assay [4], in assay [7] and in assay [14] was “inactive” throughout. For the same compound, the Potency entry in assay [11] is “inactive”. Besides, the outcome in [6] was inactive. The Potency in assay [13] was 1.68 µM (active); in assay [9], 33.5 µM (active); in assay [10] it was 18.8 µM (active); in assay [15], 26.6 µM (active).
For the compound `CCCCC(CC)CN1C(=O)C2C3C=CC(C3)C2C1=O` (stereo not given), the Potency result in [1], in assay [2], in assay [3], in [4], in [12] and in [7] was “inactive” each time. For the same compound, the Potency result in assay [8], in assay [10], in assay [14], in assay [11] and in assay [15] was “inactive” each time. Further, in [6], the result was inactive.
With `S=C([S-])NCCNC(=S)[S-].[Mn+2]`, the Potency result in assay [1], in assay [2], in assay [3], in [4], in [5] and in assay [13] was “inactive” throughout. The Potency entry in assay [7], in [17], in assay [8], in assay [10], in assay [11] and in assay [15] was “inactive” throughout. Also, in assay [6], the compound was called inactive.
Turning to `Nc1ccc([N+](=O)[O-])c(C(F)(F)F)c1`, the Potency entry in [1], in [2], in [3], in [4], in assay [5] and in assay [7] was “inactive” in each case. For the same compound, the Potency result in assay [17], in assay [8], in [9], in assay [10], in assay [14] and in assay [11] was “inactive” throughout. Also, the Potency result in assay [15] was “inactive”. The compound was called inactive in assay [6].
Turning to `COC(=O)c1ccc(I)cc1S(=O)(=O)NC(=O)Nc1nc(C)nc(OC)n1`, the Potency result in assay [1], in assay [2], in assay [3], in assay [4], in assay [12] and in assay [5] was “inactive” throughout. Further, the Potency entry in assay [13], in assay [8], in [9], in assay [10], in assay [11] and in [15] was “inactive” each time. In addition, the outcome in assay [6] was inactive.
`Nc1ccccc1S(=O)(=O)c1ccccc1`: the Potency entry in assay [1], in [2], in assay [3], in assay [4], in assay [12] and in assay [5] was “inactive” throughout. The Potency result in [8], in [9], in assay [10], in [11] and in assay [15] was “inactive” each time. Besides, the compound was classed as inactive in [6].
